VACV mCherry inh = vaccinia inhibition (mCherry reporter). Vaccinia virus mCherry reporter infection, fluorescence. AID 720579. actives 0.63% (n = 310,000). Potency, µM (doses to about 36.5 µM), most hits filed as inhibitors; calls by dose curve; tested in A549 cells; further: nearly all actives have a fitted effect of over 35% in size
MARV entry inh = inhibitors of Marburg virus binding or cell entry | Marburg virus pseudotyped entry inhibition, cell reporter | Potency, µM (series often up to 37.8 µM), usual class: inhibitors | actives 1.8% (n = 300,000) | AID 540276; calls by dose curve; tested in HEK293 cells
Vaccinia Venus = inhibitors of vaccinia virus (Venus reporter); actives 0.46% (n = 330,000); Vaccinia virus Venus reporter expression, fluorescence; Potency, µM (top dose mostly 36.5 µM), hits mostly inhibitors; calls by dose curve; tested in A549 cells; further: nearly all actives have a fitted effect of over 30% in size
LASV entry inh = blocks Lassa virus binding to or entry into cells; Lassa virus pseudotype entry inhibition, cell reporter; Potency, µM (titrated, usually from 37.9 µM), usual class: inhibitors; actives 1.2% (n = 300,000); AID 540256; calls by dose curve; tested in HEK293 cells; further: nearly all actives have a fitted effect of over 50% in size
FMDV inh = antivirals against foot and mouth disease virus. FMDV antiviral cell-based qHTS. Potency, µM (highest dose often 57.9 µM), usual class: inhibitors. actives 1.2% (n = 410,000). AID 1159524; calls by dose curve; tested in HEK293T cells; further: read-out not given here; nearly all actives have a fitted effect of over 45% in size
HCMV inh = inhibitors of human cytomegalovirus | actives 4.5% (n = 410,000) | AID 1259415 | activity change, negative = inhibition, % at 57.5 µM | HFF cells, HCMV-luciferase reporter, 72 h; hits give low values; in the data active means activity change below about -60%; inconclusive means no clear call, values can overlap the other calls; inactive means above about -39%
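Inhibition of viral replication was scored as loss of reporter luminescence in HFFs infected with HCMV-luciferase (MOI 1 PFU/cell) for 72 h; compounds tested at 2 doses, normalized to buffer and Salinomycin controls.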
Of the large screens only hits and unclear results are named; the others gave an inactive call. Most compounds without a hit are left out; they make up all but 6.5% or so of the library.

O=C(CN1C(=O)C(c2ccc(F)cc2)=NC12CCCCCC2)Nc1ccc(F)c(Cl)c1	FMDV inh inconclusive, HCMV inh -89.8
CC(=O)c1ccc(OCC(=O)Nc2ccccc2N2CCCC2)cc1	HCMV inh -83
CCN(CC)CCn1c2c(c(SCC(=O)Nc3cccc(C(F)(F)F)c3)nc1=O)CCC2	none (no result: MARV entry inh)
Cc1ccc2nc(NC(=O)c3ccccn3)sc2c1	VACV mCherry inh 22.4µM, MARV entry inh inconclusive, Vaccinia Venus inconclusive, FMDV inh 8.91µM, HCMV inh -98.4 (no result: LASV entry inh)
C=C(C)COc1ccc(-c2[nH]ncc2-c2ccc(OC)c(OC)c2)c(O)c1	MARV entry inh 1.6µM, Vaccinia Venus 10µM, LASV entry inh 1.3µM, FMDV inh inconclusive, HCMV inh inconclusive (no result: VACV mCherry inh)
O=C(C[n+]1ccc2ccccc2c1)c1ccc(F)cc1	none (no result: MARV entry inh, LASV entry inh, FMDV inh, HCMV inh)
CCCCOC(=O)c1ccc(Nc2nc3ccccc3c3nnc(C)n23)cc1	none (no result: MARV entry inh)
Cc1cccc(NC(=O)Cc2nc(-c3c[nH]c(C(=O)N4CCCC4)c3)cs2)c1	MARV entry inh inconclusive, LASV entry inh inconclusive, FMDV inh 35µM
CCOc1ccc(C(=O)N2CCc3cc(OC)c(OC)cc3C2COc2ccc3c(C)cc(=O)oc3c2)cc1OCC (stereo not given)	MARV entry inh inconclusive
O=C(C1=C(C(=O)N(C2CCCCC2)C2CCCCC2)CCCC1)N1CCCCC1	none (no result: VACV mCherry inh, Vaccinia Venus, LASV entry inh, FMDV inh, HCMV inh)
COc1ccc2c(Cn3cnc4cc([N+](=O)[O-])ccc4c3=O)cc(=O)oc2c1	MARV entry inh 4.47µM, LASV entry inh inconclusive, FMDV inh inconclusive (no result: HCMV inh)
CCOC(=O)c1nn(-c2ccc(C)cc2)cc1O	MARV entry inh inconclusive, LASV entry inh inconclusive
N#C/C(=C\c1cccc([N+](=O)[O-])c1)C(=O)NCc1cccnc1	LASV entry inh inconclusive, FMDV inh inconclusive
CC(=O)Nc1c(C(=O)Nc2cccc(C)c2)nnn1-c1ccc(C)cc1	LASV entry inh inconclusive, HCMV inh -61.9
CCCN(Cc1cccs1)C(=O)Nc1ccc(Br)c(C)c1	none
CS(=O)(=O)Nc1ccc(-c2cncc3nccn23)cc1	none (no result: MARV entry inh, LASV entry inh)
CCOC(=O)c1nn(-c2ccc3c(c2)OCO3)cc1O	HCMV inh -101.4 (no result: VACV mCherry inh)
Cc1nc2ncnn2c(N2CCN(S(=O)(=O)c3ccc(Br)cc3)CC2)c1C	FMDV inh inconclusive
COc1ccc(CCC(=O)NO)cc1	none (no result: MARV entry inh, LASV entry inh, FMDV inh, HCMV inh)
COc1ccc2nc3cc(Cl)ccc3c(Nc3cc(C(C)C)c(O)cc3C)c2c1	VACV mCherry inh inconclusive, MARV entry inh 11.2µM, Vaccinia Venus inconclusive, LASV entry inh inconclusive, FMDV inh inconclusive, HCMV inh inconclusive
COc1ccc(S(=O)(=O)N2CCC[C@H]2C(=O)N2CCC[C@H]2C(=O)N[C@H](C)c2ccccc2)cc1C	none (no result: MARV entry inh, LASV entry inh)
Cc1c(Cl)cccc1Nc1n[nH]c(=S)s1	HCMV inh -66
CCn1c2c(c(=N)c3ccccc31)CCC2	FMDV inh inconclusive, HCMV inh -77
CCCC(=O)Oc1c(Sc2ccc(Cl)cc2)c(C)nn1-c1ccccc1	none
COC(=O)C1=C(Nc2ccc(C)cc2)C=C(C)C(C(=O)OC)C1c1ccc(OC)cc1 (stereo not given)	MARV entry inh inconclusive, LASV entry inh inconclusive (no result: VACV mCherry inh, Vaccinia Venus)
O=C(/C=C/c1ccc(N2CCC(c3ccccc3)=N2)cc1)c1ccccc1	none
CCN1/C(=C\C=C(C(C)=O)C(C)=O)Sc2ccccc21	none
COc1ccc(NC(=O)C(C)n2nnc3sc(-c4ccccc4)cc3c2=O)cc1Cl (stereo not given)	none
COc1ccc(C(=O)Nn2c(SCC(=O)NCc3ccco3)nc3ccccc3c2=O)cc1	MARV entry inh 0.4µM, LASV entry inh 1µM, FMDV inh 14µM, HCMV inh -73
Cc1cc(C)cc(C(=O)N2CC(=O)Nc3ccccc32)c1	MARV entry inh inconclusive, Vaccinia Venus inconclusive, LASV entry inh inconclusive, HCMV inh -81
C[C@H]1CN([C@@H](C)CO)C(=O)Cc2cc(NC(=O)CCC(F)(F)F)ccc2O[C@H]1CN(C)Cc1ccc(-c2ccccc2)cc1	VACV mCherry inh 11µM, Vaccinia Venus inconclusive (no result: MARV entry inh, LASV entry inh)
